Sampled rows, rich in hits. Any-hit rate of the full collection: about 6.1%.
ATXN2 expr inh = inhibitors of ATXN2 expression; HEK-293 ATXN2-luciferase reporter, luminescence, 24 h; Potency, µM (highest dose often 57 µM), most hits filed as inhibitors; 360,000 compounds, 0.72% hits; AID 1745845; note: nearly all actives have a fitted effect of over 55% in size
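ATXN2-luciferase reporter cells (luciferase flanked by upstream and downstream ATXN2 gene portions) were treated 24 h at 37 °C with compounds at up to 57 uM. SteadyGlo luminescence gave expression; GF-AFC fluorescence gave viability.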
VP16 counter = counter-screen for ROR gamma inhibitors: Gal4-VP16 reporter. Drosophila S2 Gal4-VP16 UAS-luciferase, luminescence, 20 h. Potency, µM (highest dose often 53.6 µM), hits mostly inhibitors. 310,000 compounds, 3.5% hits. AID 2546;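 note: Gal4-VP16 expression switched on by copper sulfate through the metallothionein promoter; nearly all actives have a fitted effect of over 50% in size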
TGFb SMAD3 inh = blocks TGF-b signaling | 410,000 compounds, 1.2% hits | AID 588855 | Potency, µM (series often up to 46.1 µM), hits mostly inhibitors | HepG2 CAGA-GFP TGF-b/SMAD3 reporter, GFP fluorescence, 18 h; TGF-beta stimulated, 500 pg/mL final; note: nearly all actives have a fitted effect of over 65% in size
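TGF-beta reporter screen: HEPG2 CAGA-GFP, 1% FBS, 500 pg/mL TGF-beta final, 18 h; per-cell GFP summed per well; curves fitted and categorized by class.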
RORg inh = blocks mouse ROR gamma transcriptional activity; Potency, µM (doses to about 53.6 µM), usual class: inhibitors; 310,000 compounds, 5.4% hits; Drosophila S2 Gal4-RORgamma UAS-luciferase reporter, 20 h; P51450; note: nearly all actives have a fitted effect of over 60% in size
Target sequence (P51450 whole entry, looked up, the tested form may be a part): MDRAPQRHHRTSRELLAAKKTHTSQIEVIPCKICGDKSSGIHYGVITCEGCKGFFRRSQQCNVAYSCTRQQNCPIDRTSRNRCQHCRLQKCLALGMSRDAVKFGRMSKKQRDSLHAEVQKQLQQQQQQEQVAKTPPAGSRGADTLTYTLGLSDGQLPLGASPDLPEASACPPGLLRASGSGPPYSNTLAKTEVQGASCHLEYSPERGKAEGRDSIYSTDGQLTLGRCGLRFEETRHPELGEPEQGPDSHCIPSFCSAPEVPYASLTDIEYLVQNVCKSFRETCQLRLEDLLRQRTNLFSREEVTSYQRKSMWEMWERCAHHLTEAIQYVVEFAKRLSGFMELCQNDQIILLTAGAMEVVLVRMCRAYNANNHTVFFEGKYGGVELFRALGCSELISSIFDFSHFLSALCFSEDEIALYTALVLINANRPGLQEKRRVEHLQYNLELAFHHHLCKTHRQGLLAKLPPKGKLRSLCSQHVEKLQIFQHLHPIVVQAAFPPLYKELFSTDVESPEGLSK
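Stable Schneider cell line, Gal4 DNA-binding domain fused to ROR gamma, UAS-luciferase. Cmpd 1 hr RT → CuSO4 700 uM final → 20 hr RT → luciferase reagent 10 min → luminescence.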
S2 tox = reduces viability in counter-screen for ATXN expression inhibitors; Potency, µM (highest dose often 56.7 µM), most hits filed as cytotoxic; AID 651635; S2 cells (HEK-293 line with an ATXN2-luciferase reporter) viability, CellTiter-Fluor protease fluorescence, 24 h; 400,000 compounds, 0.49% hits; note: nearly all actives have a fitted effect of over 40% in size
HepG2 tox = kills HepG2 cells in TGF-b inhibitor counter-screen | HepG2 CAGA-GFP viability, ATP luminescence, 18 h | Potency, µM (highest dose often 46.1 µM), hits mostly cytotoxic | 410,000 compounds, 0.76% hits
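HepG2 CAGA-GFP cells (1000/well, DMEM with 1% FBS) received compound, then TGF-beta at 500 pg/mL final, and were incubated 18 hours at 37 degrees C. Viability was read by CellTiter-Glo luminescence. Media-only wells were set as complete cell-killing and DMSO as no toxicity.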
Hits are given with their value; [ ] = remark or other dose. Calls come from the whole dose curve; as a rule, active = well fitted curve in the direction sought with a large enough effect; inconclusive = small, poorly fitted or top-dose-only effect, or another doubt; inactive = no such curve, though single readings can be large; an effect the other way counts as inactive or inconclusive.

CCOC(=O)Cc1ccc(NC(=O)n2ncc3c(C)cccc32)cc1 was read as ATXN2 expr inh inactive, TGFb SMAD3 inh inactive, S2 tox inactive and HepG2 tox inactive.
For COc1cccc(CNC(=O)c2c(O)nc3ccccn3c2=O)c1 the results were ATXN2 expr inh inactive, TGFb SMAD3 inh inactive, S2 tox inactive and HepG2 tox inactive.
Cc1cccc(Cn2cc3c(=O)n(CC(=O)Nc4cccc(C)c4C)nc-3c3cc(F)ccc32)c1 was read as ATXN2 expr inh inactive, TGFb SMAD3 inh inactive, S2 tox inactive and HepG2 tox inactive.
`CN(C(=O)CN1C(=O)/C(=C/c2ccccc2Cl)SC1=S)C1CCS(=O)(=O)C1` (centres undefined) gave ATXN2 expr inh inactive, VP16 counter inconclusive, TGFb SMAD3 inh inactive, RORg inh 10µM, S2 tox inactive and HepG2 tox inactive.
`CN(Cc1ccccc1)C(=O)c1ccc(CSc2nc3cccnc3n2Cc2ccccc2)cc1` gave ATXN2 expr inh inactive, TGFb SMAD3 inh 20µM, S2 tox inconclusive and HepG2 tox inactive.
For CCC1C(=O)NCCN1Cc1ccc2c(c1)CN(Cc1cccn1-c1ccc(Cl)cn1)CCO2 (centres undefined) the results were S2 tox inactive.
Cc1ccc2nc(NC(=O)c3cc(-c4ccco4)nc4ccccc34)sc2c1 was read as ATXN2 expr inh inactive, VP16 counter inconclusive, TGFb SMAD3 inh inactive, RORg inh 17.8µM, S2 tox inactive and HepG2 tox inactive.
Screening CCOC(=O)CSc1nnc(-c2ccc(OC)cc2OC)o1 returned ATXN2 expr inh inactive, VP16 counter inconclusive, TGFb SMAD3 inh inactive, RORg inh 8.9µM, S2 tox inactive and HepG2 tox inactive.
O=C(CNc1cccc2ccccc12)N/N=C/c1ccc([N+](=O)[O-])o1 was read as ATXN2 expr inh inconclusive, VP16 counter inconclusive, TGFb SMAD3 inh 6.3µM, RORg inh 11µM, S2 tox inconclusive and HepG2 tox 7.9µM.
CCOc1cc(CN2CCN(c3cccc(C(F)(F)F)c3)CC2)ccc1O was read as ATXN2 expr inh inactive, VP16 counter inactive, TGFb SMAD3 inh inactive, RORg inh inactive, S2 tox inactive and HepG2 tox inactive.
Screening CCOc1ccc(NC(=O)CCc2nc3cccnc3n2-c2ccccc2)cc1 returned ATXN2 expr inh inactive, TGFb SMAD3 inh inactive, S2 tox inactive and HepG2 tox inactive.
`Cc1ccc(/C=C/C(=O)c2cc(Br)ccc2OC(=O)c2ccco2)cc1` gave ATXN2 expr inh inactive, VP16 counter inactive[0.365 µM], TGFb SMAD3 inh inactive, RORg inh inconclusive, S2 tox inactive and HepG2 tox 11.2µM.
`CCC(=O)C1=C(c2cccc([N+](=O)[O-])c2)N(C(=O)CC)n2c(nnc2-c2ccccc2)S1` gave TGFb SMAD3 inh inactive and HepG2 tox inactive.
COc1cccc([C@@H]2Oc3ccc(Br)cc3C(=O)[C@H]2OC(=O)Nc2ccc(C)c(Br)c2)c1 was read as VP16 counter inactive and RORg inh inactive.
For O=C(N/N=C/c1cn(-c2cccs2)nc1-c1ccccc1)c1ccccc1Cl the results were ATXN2 expr inh inactive, VP16 counter 7.9µM, TGFb SMAD3 inh inconclusive, RORg inh 3.5µM, S2 tox inactive and HepG2 tox inactive.
`Cc1ccc(C(Nc2ccccn2)c2ccc3cccnc3c2O)cc1` (centres undefined) gave ATXN2 expr inh inconclusive, TGFb SMAD3 inh inconclusive, S2 tox inconclusive and HepG2 tox inactive.
For CCN(CC)CC(C)CNC(=O)CC(C(=O)N1CCc2ccccc21)n1ccnc1 (centres undefined) the results were ATXN2 expr inh inactive, VP16 counter inactive, TGFb SMAD3 inh inactive, RORg inh 11.2µM, S2 tox inactive and HepG2 tox inactive.
`COC(=O)[C@]12CCCCC=C1N(Cc1ccc(Cl)cc1Cl)C(=O)[C@H](CC(=O)NCCCCc1ccccc1)C2` gave ATXN2 expr inh inactive and S2 tox inconclusive.
`Cn1c(=S)[nH]c2sc3c(c2c1=O)CCC(C(C)(C)C)C3` (centres undefined) gave VP16 counter 1µM and RORg inh 0.32µM.
Screening CC(C)Oc1cccc(NC(=O)C2CCN(S(=O)(=O)Cc3ccccc3)CC2)c1 returned ATXN2 expr inh inactive, TGFb SMAD3 inh inactive, S2 tox inactive and HepG2 tox inactive.
Screening Cc1cccc(-n2c(=S)[nH]c3sc4c(c3c2=O)CCc2ccccc2-4)c1 returned ATXN2 expr inh inactive[11.3 µM], VP16 counter 1.4µM, TGFb SMAD3 inh inactive, RORg inh 0.35µM, S2 tox inactive and HepG2 tox inactive.
COc1ccc(OC)c(-c2ccnc(-n3ncc(C(=O)N(C)CCc4ccccn4)c3C)n2)c1 was read as S2 tox inactive.
For O=C(NC(=S)NCCc1ccccc1)C1CCCCC1 the results were ATXN2 expr inh inactive, VP16 counter 3.98µM, TGFb SMAD3 inh inconclusive, RORg inh 2.82µM, S2 tox inactive and HepG2 tox inactive.
COC1[C@@H](OC)C[C@H](C)[C@@H](OC)C2=CC(=O)C=C(NC(=O)/C(C)=C/C=C\[C@H](OC)[C@@H](OC(N)=O)/C(C)=C/[C@@H]1C)C2=O (some centres undefined) was read as VP16 counter inactive and RORg inh inactive.
Screening Cc1ccccc1CNC(=O)c1ccc2nc(C(C)C)oc2c1 returned TGFb SMAD3 inh inactive and HepG2 tox inactive.
For CCCCCn1c(C(Cc2ccccc2)NC(=O)COC)nc2ccccc21 (centres undefined) the results were ATXN2 expr inh inactive, VP16 counter inconclusive, TGFb SMAD3 inh inactive, RORg inh 31.6µM, S2 tox inconclusive and HepG2 tox inactive.
Screening Cc1c2cnn(-c3ccccc3)c(=O)c2c(C)n1C(C)C(=O)Nc1ccccc1C(F)(F)F (centres undefined) returned ATXN2 expr inh inactive, TGFb SMAD3 inh inconclusive, S2 tox inactive and HepG2 tox inactive.
`Oc1ccccc1N=Nc1nc(-c2ccccc2)c(-c2ccccc2)[nH]1` gave ATXN2 expr inh inconclusive, VP16 counter 4µM, TGFb SMAD3 inh inconclusive, RORg inh 4µM and HepG2 tox inactive.
`COCCNC(=S)N/N=C/c1ccccc1C(=O)O` gave ATXN2 expr inh inactive, VP16 counter inactive, TGFb SMAD3 inh inactive, RORg inh inactive, S2 tox inactive and HepG2 tox inactive.
Screening COc1ccc(OC)c(-c2nc(CN3CCCCC3c3cccnc3)c(C)o2)c1 (centres undefined) returned ATXN2 expr inh inactive, VP16 counter inactive, TGFb SMAD3 inh inactive, RORg inh inactive, S2 tox inactive and HepG2 tox inactive.
`O=C(Nc1ccccc1F)c1ccc([N+](=O)[O-])s1` gave ATXN2 expr inh inactive, VP16 counter inactive, TGFb SMAD3 inh inconclusive, RORg inh 12.6µM, S2 tox inactive and HepG2 tox inactive.
